What is called AC50 is the concentration giving half of the maximal activity seen.

Calls of active or inactive are those of the source. How the source made its calls: active means hit-call score of the fitted dose curve at least 0.9, where 1 is the maximum; inactive means score below 0.9.

Settings in all cases: mRNA level, 48 h; actives raise or lower the signal
Read-out in test [1]: Fatty acid synthase (Homo sapiens) (UniProt P49327)
The experiment in a line: LTEA_HepaRG_FASN: Life Technologies and Expression Analysis (LTEA) Assay for Fatty Acid Synthase (FASN) using HepaRG (AID 2283448). Put shortly:
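Differentiated human HepaRG cells were exposed for 48 h in serum-free induction medium to eight half-log concentrations up to 100 uM in 0.5% DMSO, in duplicate. FASN mRNA was quantified by TaqMan qRT-PCR, normalized to ACTB/GAPDH/POLR2A, and fitted bidirectionally against DMSO.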

Read-out in test [2]: Cyclin Dependent Kinase Inhibitor 1A (CDKN1A), CDKN1A (gene 1026)
The experiment in a line: LTEA_HepaRG_CDKN1A: Life Technologies and Expression Analysis (LTEA) Assay for Cyclin Dependent Kinase Inhibitor 1A (CDKN1A) using HepaRG (AID 2283450). In short, it runs like this: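 Gain or loss of CDKN1A transcript is scored by bidirectional fitting against 0.5% DMSO vehicle. Human HepaRG cultures receive chemicals for 48 h across an 8-point series peaking at 100 uM; expression comes from qRT-PCR.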

Read-out in test [3]: Cyclin D1 (CCND1), CCND1 (gene 595)
The experiment in a line: LTEA_HepaRG_CCND1: Life Technologies and Expression Analysis (LTEA) Assay for Cyclin D1 (CCND1) using HepaRG (AID 2283451). Put shortly:
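Expression change is measured by qRT-PCR in HepaRG cells after 48 h treatment across eight concentrations topping at 100 uM, with duplicate wells and DMSO (0.5%) serving as baseline for bidirectional fitting.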

Read-out in test [4]: catalase (CAT), CAT (gene 847)
Put plainly: LTEA_HepaRG_CAT: Life Technologies and Expression Analysis (LTEA) Assay for catalase (CAT) using HepaRG (AID 2283452). Put shortly: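 HepaRG cells in serum-free induction medium, 0.5% DMSO vehicle, exposed 48 h in duplicate over 8 half-log concentrations from 100 uM. CAT mRNA measured by qRT-PCR, normalized to ACTB, GAPDH, POLR2A; bidirectional fit versus DMSO.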

Read-out in test [5]: flavin-containing dimethylaniline monooxygenases 3 (FMO3), FMO3 (gene 2328)
The experiment in a line: LTEA_HepaRG_FMO3: Life Technologies and Expression Analysis (LTEA) Assay for flavin-containing dimethylaniline monooxygenases 3 (FMO3) using HepaRG (AID 2283453). In short, it runs like this: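 HepaRG, 48 h exposure, 8-pt half-log series from 100 uM, 0.5% DMSO vehicle, duplicates; FMO3 transcript by Fluidigm TaqMan qRT-PCR, housekeeping-normalized; gain/loss fit vs DMSO.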

Read-out in test [6]: Cytochrome P450 (CYP1A1), CYP1A1 (gene 1543)
Put plainly: LTEA_HepaRG_CYP1A1: Life Technologies and Expression Analysis (LTEA) Assay for Cytochrome P450 (CYP1A1) using HepaRG (AID 2283454). In short, it runs like this:
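Using HepaRG cultures with 0.5% DMSO as vehicle, eight-concentration exposures (max 100 uM) lasted 48 h. Transcript levels were measured by TaqMan qRT-PCR and normalized to ACTB, GAPDH and POLR2A.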

Read-out in test [7]: CFLAR gene, CFLAR (gene 8837)
The experiment in a line: LTEA_HepaRG_CFLAR: Life Technologies and Expression Analysis (LTEA) Assay for CFLAR gene using HepaRG (AID 2283455). In short, it runs like this: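 Differentiated HepaRG cells in serum-free induction medium were exposed 48 h in duplicate to eight half-log concentrations up to 100 uM in 0.5% DMSO; mRNA measured by TaqMan qRT-PCR, normalized to ACTB, GAPDH, POLR2A; bidirectional fitting versus DMSO.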

Read-out in test [8]: Forkhead box O1 (FOXO1), FOXO1 (gene 2308)
The experiment in a line: LTEA_HepaRG_FOXO1: Life Technologies and Expression Analysis (LTEA) Assay for Forkhead box O1 (FOXO1) using HepaRG (AID 2283456). Put shortly:
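Differentiated HepaRG cells, in serum-free induction medium with 0.5% DMSO, exposed 48 h in duplicate to 8-point half-log series from 100 uM. FOXO1 mRNA measured by TaqMan qRT-PCR, normalized to ACTB, GAPDH, POLR2A; bidirectional fit versus DMSO.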

Read-out in test [9]: growth arrest and DNA damage 45 (GADD45A), GADD45A (gene 1647)
The experiment in a line: LTEA_HepaRG_GADD45A: Life Technologies and Expression Analysis (LTEA) Assay for growth arrest and DNA damage 45 (GADD45A) using HepaRG (AID 2283458). Put shortly:
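Differentiated HepaRG cells were exposed in duplicate for 48 h in serum-free induction medium to 8-point half-log concentrations up to 100 uM in 0.5% DMSO. GADD45A mRNA was measured by TaqMan qRT-PCR, normalized to ACTB, GAPDH and POLR2A, with bidirectional fitting versus DMSO.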

Read-out in test [10]: Forkhead box O3 (FOXO3), FOXO3 (gene 2309)
The experiment in a line: LTEA_HepaRG_FOXO3: Life Technologies and Expression Analysis (LTEA) Assay for Forkhead box O3 (FOXO3) using HepaRG (AID 2283459). Put shortly:
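Differentiated human HepaRG cells, 48 h post-plating, exposed in duplicate for 48 h in serum-free induction medium; 8-point half-log series from 100 uM in 0.5% DMSO. FOXO3 mRNA by TaqMan qRT-PCR, normalized to ACTB/GAPDH/POLR2A; bidirectional fit versus DMSO.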

Read-out in test [11]: ABC Transporter (ABCB1), ABCB1 (gene 5243)
Put plainly: LTEA_HepaRG_ABCB1: Life Technologies and Expression Analysis (LTEA) Assay for ABC Transporter (ABCB1) using HepaRG (AID 2283460). Put shortly:
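HepaRG cells exposed in duplicate for 48 h in serum-free induction medium to eight half-log concentrations up to 100 uM in 0.5% DMSO. ABCB1 mRNA quantified by qRT-PCR, normalised to ACTB, GAPDH and POLR2A; fitted bidirectionally versus DMSO.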

Read-out in test [12]: growth arrest and DNA damage 45 (GADD45B), GADD45B (gene 4616)
The experiment in a line: LTEA_HepaRG_GADD45B: Life Technologies and Expression Analysis (LTEA) Assay for growth arrest and DNA damage 45 (GADD45B) using HepaRG (AID 2283461). Put shortly: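 Human HepaRG monolayers receive chemicals for 48 h at eight half-log concentrations, highest 100 uM, in 0.5% DMSO. Expression is measured by TaqMan qRT-PCR and normalized to ACTB, GAPDH and POLR2A.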

Read-out in test [13]: ABC Transporter (ABCC3), ABCC3 (gene 8714)
Put plainly: LTEA_HepaRG_ABCC3: Life Technologies and Expression Analysis (LTEA) Assay for ABC Transporter (ABCC3) using HepaRG (AID 2283462). In short, it runs like this: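 Transcriptional change of ABCC3 in HepaRG after 48 h treatment, determined by qRT-PCR normalized to endogenous controls. Concentrations spanned eight half-log steps to 100 uM in 0.5% DMSO.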

Read-out in test [14]: ABC Transporter (ABCB11), ABCB11 (gene 8647)
Put plainly: LTEA_HepaRG_ABCB11: Life Technologies and Expression Analysis (LTEA) Assay for ABC Transporter (ABCB11) using HepaRG (AID 2283463). In short, it runs like this: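 Differentiated human HepaRG cells in serum-free induction medium, dosed in duplicate for 48 h. Eight-point half-log series from 100 uM in 0.5% DMSO; ABCB11 mRNA by qRT-PCR, normalized to ACTB, GAPDH, POLR2A, fitted bidirectionally versus DMSO.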

Read-out in test [15]: ABC Transporter (ABCC2), ABCC2 (gene 1244)
The experiment in a line: LTEA_HepaRG_ABCC2: Life Technologies and Expression Analysis (LTEA) Assay for ABC Transporter (ABCC2) using HepaRG (AID 2283464). In short, it runs like this: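 After plating and 48 h culture, HepaRG medium is replaced with serum-free induction medium and chemicals are added (8 concentrations, max 100 uM, 0.5% DMSO) for 48 h. Total RNA then undergoes qRT-PCR for ABCC2 with housekeeping normalization.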

Read-out in test [16]: Broad substrate specificity ATP-binding cassette transporter ABCG2 (Homo sapiens) (UniProt Q9UNQ0)
Put plainly: LTEA_HepaRG_ABCG2: Life Technologies and Expression Analysis (LTEA) Assay for ABC Transporter (ABCG2) using HepaRG (AID 2283465). Put shortly:
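Differentiated HepaRG cells were exposed for 48 h in serum-free induction medium to 8 half-log concentrations, top 100 uM, in 0.5% DMSO. ABCG2 mRNA was measured by qRT-PCR, normalized to ACTB, GAPDH and POLR2A, with bidirectional fitting versus DMSO.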

Read-out in test [17]: ATP-citrate lyase (ACLY), ACLY (gene 47)
Put plainly: LTEA_HepaRG_ACLY: Life Technologies and Expression Analysis (LTEA) Assay for ATP-citrate lyase (ACLY) using HepaRG (AID 2283466). Put shortly: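 Differentiated HepaRG cells exposed 48 h in serum-free induction medium to eight half-log concentrations up to 100 uM in 0.5% DMSO, duplicates. Transcript measured by Fluidigm TaqMan qRT-PCR, normalized to ACTB, GAPDH, POLR2A; bidirectional fit versus DMSO.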

Read-out in test [18]: Peroxisomal acyl-coenzyme A oxidase 1 (ACOX1) gene, ACOX1 (gene 51)
The experiment in a line: LTEA_HepaRG_ACOX1: Life Technologies and Expression Analysis (LTEA) Assay for Peroxisomal acyl-coenzyme A oxidase 1 (ACOX1) gene using HepaRG (AID 2283467). In short, it runs like this: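 HepaRG cells, plated 48 h then switched to serum-free induction medium, were exposed in duplicate for 48 h to 8-point half-log concentrations up to 100 uM in 0.5% DMSO. ACOX1 mRNA was measured by qRT-PCR, normalized to ACTB/GAPDH/POLR2A, and fitted bidirectionally versus DMSO.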

Read-out in test [19]: Cyclin D2 (CCND2), CCND2 (gene 894)
Put plainly: LTEA_HepaRG_CCND2: Life Technologies and Expression Analysis (LTEA) Assay for Cyclin D2 (CCND2) using HepaRG (AID 2283449).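 Further: CCND2 transcript measured by TaqMan qRT-PCR and normalised to three housekeeping genes.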 In short, it runs like this:
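Chemicals in 0.5% DMSO, eight half-log concentrations from 100 uM top, were applied in duplicate for 48 h to human HepaRG cells in serum-free induction medium. CCND2 mRNA by TaqMan qRT-PCR, normalised to ACTB/GAPDH/POLR2A; bidirectional fit versus DMSO.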

Sequence of Fatty acid synthase (Homo sapiens) (P49327 whole entry, looked up): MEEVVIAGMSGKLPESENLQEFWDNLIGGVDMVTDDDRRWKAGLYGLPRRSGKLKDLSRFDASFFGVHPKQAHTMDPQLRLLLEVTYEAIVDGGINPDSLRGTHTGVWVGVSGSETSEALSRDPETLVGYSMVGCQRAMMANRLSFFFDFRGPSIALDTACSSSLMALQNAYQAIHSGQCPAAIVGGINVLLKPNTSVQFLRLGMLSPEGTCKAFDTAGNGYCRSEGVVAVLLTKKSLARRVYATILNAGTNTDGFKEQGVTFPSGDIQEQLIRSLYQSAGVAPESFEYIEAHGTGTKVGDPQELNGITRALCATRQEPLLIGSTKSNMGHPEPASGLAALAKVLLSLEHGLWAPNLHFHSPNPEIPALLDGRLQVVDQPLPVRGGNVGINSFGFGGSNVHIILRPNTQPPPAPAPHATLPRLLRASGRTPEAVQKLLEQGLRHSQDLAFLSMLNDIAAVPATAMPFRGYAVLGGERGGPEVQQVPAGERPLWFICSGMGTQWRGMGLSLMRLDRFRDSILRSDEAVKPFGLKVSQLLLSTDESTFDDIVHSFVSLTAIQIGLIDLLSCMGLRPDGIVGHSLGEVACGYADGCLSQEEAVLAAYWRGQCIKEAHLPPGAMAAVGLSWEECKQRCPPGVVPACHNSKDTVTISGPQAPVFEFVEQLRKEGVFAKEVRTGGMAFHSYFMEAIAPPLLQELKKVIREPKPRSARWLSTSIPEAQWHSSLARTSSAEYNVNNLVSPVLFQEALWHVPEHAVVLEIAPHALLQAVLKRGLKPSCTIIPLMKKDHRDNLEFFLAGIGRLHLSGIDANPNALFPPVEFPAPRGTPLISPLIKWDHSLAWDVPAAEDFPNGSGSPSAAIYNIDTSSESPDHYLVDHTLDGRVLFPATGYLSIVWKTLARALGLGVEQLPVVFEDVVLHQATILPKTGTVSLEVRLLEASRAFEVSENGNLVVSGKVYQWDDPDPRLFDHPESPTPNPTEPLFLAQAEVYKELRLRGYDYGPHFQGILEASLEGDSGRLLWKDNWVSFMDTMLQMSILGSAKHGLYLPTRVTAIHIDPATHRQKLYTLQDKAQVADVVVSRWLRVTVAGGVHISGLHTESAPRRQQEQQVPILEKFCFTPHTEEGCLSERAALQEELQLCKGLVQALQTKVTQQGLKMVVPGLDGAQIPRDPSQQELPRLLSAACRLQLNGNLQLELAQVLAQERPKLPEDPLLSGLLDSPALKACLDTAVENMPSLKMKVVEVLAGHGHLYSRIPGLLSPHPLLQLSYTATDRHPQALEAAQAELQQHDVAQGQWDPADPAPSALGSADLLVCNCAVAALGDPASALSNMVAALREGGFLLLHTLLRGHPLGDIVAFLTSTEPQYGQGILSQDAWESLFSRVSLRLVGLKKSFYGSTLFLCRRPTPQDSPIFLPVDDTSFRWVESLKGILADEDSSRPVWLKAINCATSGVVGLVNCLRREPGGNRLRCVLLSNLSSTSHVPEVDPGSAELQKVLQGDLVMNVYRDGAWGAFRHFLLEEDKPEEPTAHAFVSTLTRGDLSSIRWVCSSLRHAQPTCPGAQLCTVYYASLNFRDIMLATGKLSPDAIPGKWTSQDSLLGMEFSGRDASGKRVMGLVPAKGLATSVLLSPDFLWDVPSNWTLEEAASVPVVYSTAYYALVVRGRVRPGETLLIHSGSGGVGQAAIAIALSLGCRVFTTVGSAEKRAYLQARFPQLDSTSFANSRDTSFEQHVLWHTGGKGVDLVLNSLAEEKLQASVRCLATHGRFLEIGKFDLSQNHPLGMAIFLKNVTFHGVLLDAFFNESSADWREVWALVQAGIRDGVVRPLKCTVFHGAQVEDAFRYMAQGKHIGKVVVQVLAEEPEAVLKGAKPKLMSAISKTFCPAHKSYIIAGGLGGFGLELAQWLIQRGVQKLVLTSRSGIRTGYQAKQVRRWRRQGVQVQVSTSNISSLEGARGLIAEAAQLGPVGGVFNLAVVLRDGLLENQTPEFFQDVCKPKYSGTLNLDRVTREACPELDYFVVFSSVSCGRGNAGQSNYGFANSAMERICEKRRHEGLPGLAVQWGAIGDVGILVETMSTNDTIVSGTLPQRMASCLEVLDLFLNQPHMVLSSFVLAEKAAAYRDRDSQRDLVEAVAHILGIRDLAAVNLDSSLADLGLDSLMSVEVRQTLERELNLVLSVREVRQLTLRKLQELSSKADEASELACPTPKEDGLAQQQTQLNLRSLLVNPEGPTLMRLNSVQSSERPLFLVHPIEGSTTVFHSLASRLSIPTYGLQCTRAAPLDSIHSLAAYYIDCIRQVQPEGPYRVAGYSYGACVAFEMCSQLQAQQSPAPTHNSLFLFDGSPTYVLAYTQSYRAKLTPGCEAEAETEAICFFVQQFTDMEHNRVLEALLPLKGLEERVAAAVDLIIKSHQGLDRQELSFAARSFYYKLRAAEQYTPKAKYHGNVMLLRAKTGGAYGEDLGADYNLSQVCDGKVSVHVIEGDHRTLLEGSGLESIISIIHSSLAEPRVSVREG
Sequence of Broad substrate specificity ATP-binding cassette transporter ABCG2 (Homo sapiens) (Q9UNQ0 whole entry, looked up): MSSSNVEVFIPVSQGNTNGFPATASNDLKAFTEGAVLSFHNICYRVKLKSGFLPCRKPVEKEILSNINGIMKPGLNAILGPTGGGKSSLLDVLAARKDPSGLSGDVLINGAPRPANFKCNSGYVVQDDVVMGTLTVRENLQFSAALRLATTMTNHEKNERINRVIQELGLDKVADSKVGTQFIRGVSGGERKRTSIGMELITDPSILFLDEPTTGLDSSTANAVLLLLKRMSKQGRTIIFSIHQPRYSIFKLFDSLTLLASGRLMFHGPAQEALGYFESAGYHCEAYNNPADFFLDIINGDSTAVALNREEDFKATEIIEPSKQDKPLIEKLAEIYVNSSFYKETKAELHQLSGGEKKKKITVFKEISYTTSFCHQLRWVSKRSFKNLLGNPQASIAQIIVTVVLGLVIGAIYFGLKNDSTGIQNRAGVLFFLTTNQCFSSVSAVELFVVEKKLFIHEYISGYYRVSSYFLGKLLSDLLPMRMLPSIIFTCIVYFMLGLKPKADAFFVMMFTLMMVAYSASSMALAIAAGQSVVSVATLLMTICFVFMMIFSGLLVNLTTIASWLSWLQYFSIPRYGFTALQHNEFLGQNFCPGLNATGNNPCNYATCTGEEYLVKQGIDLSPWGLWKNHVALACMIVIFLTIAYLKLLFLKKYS

Turning to `C=CC(=O)NCNC(=O)C=C`, the molecule was classed as inactive in [1], in test [2], in test [3], in test [4], in test [5] and in test [7]. For the same molecule, the molecule was classed as inactive in test [8], in [9], in test [10], in test [11], in [13] and in test [16]. The call in test [18] was inactive. The AC50 in test [6] was 25 µM (active); in test [12] it was 50 µM (active); in [14], 50 µM (active); in [15] it was 16 µM (active); in [17], 12.7 µM (active).

Regarding `C1CC2OC2CC1C1CO1` (stereo unspecified), the molecule was classed as inactive in [1], in test [2], in test [4], in test [5], in test [6] and in [7]. In addition, the result in [9], in [10], in [11], in [12], in test [13] and in test [14] was inactive. Further, the molecule was called inactive in test [16], in test [17] and in [18].

`Cc1ccccc1[N+](=O)[O-]`: the molecule was called inactive in test [1], in test [2], in test [3], in [4], in test [5] and in test [6]. The molecule was called inactive in test [7], in test [8], in test [9], in test [10], in test [11] and in [12]. The result in [13], in test [14], in test [16], in [17] and in test [18] was inactive.

Consider `CCC(C)(c1ccc(O)cc1)c1ccc(O)cc1`, for which the AC50 was 70.5 µM (active) in test [1], 71.4 µM (active) in [7] and 88.1 µM (active) in test [14]. Also, the call in [19], in [2], in test [3], in test [4], in test [5] and in [6] was inactive. Besides, the result in test [9], in [10], in [11], in test [12], in test [13] and in test [16] was inactive. The outcome in [17] and in [18] was inactive.

For `CCCCCCOC(=O)c1ccccc1C(=O)OCCCCCC`, the molecule was classed as inactive in [1], in test [2], in test [3], in [4], in test [5] and in test [7]. Besides, the result in test [9], in test [10], in test [11], in test [12], in test [13] and in test [14] was inactive. Besides, the outcome in test [16], in [17] and in [18] was inactive. Also, the concentration at half-maximal activity (AC50) in test [6] was 50 µM (active).

On to `Cc1cc(O)ccc1Cl`, for which the molecule was called inactive in test [1], in test [2], in test [3], in test [4], in [5] and in test [6]. Besides, the call in test [7], in test [9], in test [10], in test [11], in test [12] and in [13] was inactive. For the same molecule, the outcome in test [14], in test [16], in [17] and in [18] was inactive.

On to `CCOCCOC(C)=O`, for which the call in [1], in test [19], in [2], in test [3], in test [4] and in [5] was inactive. For the same molecule, the molecule was called inactive in test [7], in test [9], in test [10], in test [11], in test [12] and in test [13]. Besides, the call in [14], in test [16], in test [17] and in test [18] was inactive. For the same molecule, the AC50 in [6] is 50 µM (active).

Source of the values: PubChem BioAssay (EPA / NIEHS).
